Source: PubChem BioAssay AID463173 (ICCB-Longwood Screening Facility, Harvard Medical School, 2010)
The campaign covered roughly 52,000 compounds. About 4,300 (8.3%) were called active. Rule as the data show it: active = survival mostly below about 52% (no sharp cut-off); inactive = mostly above about 56%. What follows is part of a selection rich in actives, with near analogues and random picks from the rest.

tested on: DeltatarO mutant; assay: growth inhibition of S. aureus wild type versus tarO mutant, primary screen, teichoic acid synthesis inhibitors, RN4220, OD600 (AID 463173); details: OD600, 18 h, hits give low values, screened at 18.75 µg/mL (by protocol)

SMILES | survival
Cc1ccc(NC(=O)CN2C(=O)COc3ccc(S(=O)(=O)Nc4ccccc4)cc32)c(C)c1 | 54% (inactive)
COc1ccc(Br)c(C(=O)Nc2cc3c(cc2N2CCOCC2)n(C)c(=O)n3C)c1 | 82% (inactive)
CC1=C(c2ccc(C)cc2)S(=O)(=O)N(Cc2ccc(C(=O)NCc3ccccc3)cc2)C1=O | 81% (inactive)
Cc1ccc(C)c(NC(=O)CN2C(=O)C3(SCC(=O)N3c3ccc(C)c(C)c3)c3ccccc32)c1 (stereo not drawn) | 80% (inactive)
Cc1ccc(F)cc1NC(=O)CSc1nc(-c2cccs2)cc(C(F)(F)F)n1 | 68% (inactive)
CCOc1cccc(NC(=O)CSc2ncc(-c3ccc(Cl)cc3)[nH]2)c1 | 39% (active)
CCOc1ccc(-c2nonc2NC(=O)c2oc3ccc(F)cc3c2C)cc1 | 117% (inactive)
O=S(=O)(c1ccc(-c2cc(C(F)(F)F)on2)s1)N1CCN(c2ccccc2)CC1 | 75% (inactive)
Cc1cc(Cl)ccc1NC(=O)Cn1nnc2sc(-c3ccccc3)cc2c1=O | 106% (inactive)
Cc1ccc(C)c(-n2cc(-c3ccccc3)nc2SCC(=O)Nc2ccccc2)c1 | 96% (inactive)
CN(CCC(N)=O)Cc1ccccc1 | 75% (inactive)
COc1cccc(NC(=O)CSc2nc3ccccc3nc2N2CCOCC2)c1 | 54% (inactive)
COc1cc(NC(=O)c2cc3ccccn3n2)cc(OC)c1OC | 69% (inactive)
CCOC(=O)CNC(=O)N1CCN(S(=O)(=O)c2ccc3c(ccn3C)c2)CC1 | 32% (active)
CCCCOC(=O)c1ccc(OC(=O)c2sc3ncn(Cc4ccccc4Cl)c(=O)c3c2C)cc1 | 90% (inactive)
O=C(c1ccc(F)cc1)n1nc(-c2ccccc2)nc1NCc1ccc(F)cc1 | 30% (active)
CCc1ccc(OCC(=O)Nc2cc(-c3nc4cc(C)ccc4o3)ccc2C)cc1 | 65% (inactive)
CCc1ccc(NC(=O)c2cc(S(=O)(=O)N3CCCCC3)c[nH]2)cc1 | 105% (inactive)
CCc1ccccc1N1CC(c2nc3ccccc3n2CCCCOc2ccccc2)CC1=O (stereo not drawn) | 54% (inactive)
COCCn1c(C)cc(O)c(C(c2ccc(OC)cc2)N2CCCCC2)c1=O (stereo not drawn) | 83% (inactive)
CCOc1ccc(-c2cc(C(=O)NCCc3ccc(C)cc3)c3ccccc3n2)cc1 | 52% (active)
Cc1ccc(N2CC(c3nc(-c4ccc(Cl)cc4)no3)CC2=O)cc1F (stereo not drawn) | 98% (inactive)
Cc1ccc(C)c(NC(=O)CN2C(=O)COc3ccc(Cl)cc32)c1 | 69% (inactive)
Cc1cc(C)n(-c2nc(C)c(C)c(=O)n2CC(=O)Nc2ccc(Cl)c(Cl)c2)n1 | 82% (inactive)

SMILES | survival
Cc1cccc(Nc2cc(C)nc3nc(Cc4ccc(Cl)cc4)nn23)c1 | 36% (active)
COc1ccc(-n2c(=O)c3ccc(C(=O)NCc4ccc(C)cc4)cc3n(Cc3ccc(F)cc3Cl)c2=O)cc1 | 99% (inactive)
Fc1ccc(NCc2ccccc2-c2nnc(-c3ccccc3Cl)o2)cc1 | 88% (inactive)
CCOc1ccccc1CNC(=O)c1cnc2sc(N3CCOCC3)nn2c1=O | 67% (inactive)
Cc1c(C(=O)Nc2ccc(F)c(C(F)(F)F)c2)sc2nc(-c3ccccc3)cn12 | 105% (inactive)
COC(=O)c1cc2oc3ccccc3c2n1Cc1c(F)cccc1Cl | 118% (inactive)
O=S(=O)(Nc1cccc(-c2ccc(N3CCOCC3)nn2)c1)c1ccc(F)cc1F | 62% (inactive)
CN(c1ccccc1)S(=O)(=O)c1nnc(NC(=O)COc2ccccc2)s1 | 56% (inactive)
Cc1ccccc1Cn1c(=O)n(CC2CCC(C(=O)N3CCC(C)CC3)CC2)c(=O)c2sccc21 (stereo not drawn) | 73% (inactive)
CCCN(C(=O)c1cc2c(s1)-c1ccccc1SC2)c1ccccc1F | 1% (active)
CCCCNC(=O)[C@@H](c1ccccc1)N1Cc2ccccc2C1=O | 54% (inactive)
Cc1cccc(-c2nc3c4ccccc4nc(NCc4ccc(F)cc4)n3n2)c1 | 84% (inactive)
Cc1ccccc1CN1C(=O)C(O)(CC(=O)c2cccc(Br)c2)c2ccccc21 (stereo not drawn) | 71% (inactive)
Cc1cc(C)cc(NCc2nnc3n2CCCCC3)c1 | 89% (inactive)
CSc1nnc2[nH]c(=O)cc(C)n12 | 69% (inactive)
Cc1ccccc1Cn1c2ccccc2c2cnn(CC(=O)NC3CCCCCC3)c(=O)c21 | 87% (inactive)
CCOc1ccc2[nH]c(=O)c(CN(Cc3ccccc3)C(=O)N3CCOCC3)cc2c1 | 105% (inactive)
CCOC(=O)c1cnc2c(C)cc(C)cc2c1NCCN1CCOCC1 | 32% (active)
CCOc1ccc(C(=O)NCc2ccc3c(c2)CCN3C(=O)c2ccccc2)cc1 | -2% (active)
CC(=O)Nc1c(C(=O)O)oc2ccc(Cl)cc12 | 58% (active)
COC(=O)CC1Oc2ccc(Cl)cc2-n2cc(-c3ccc(C)cc3)nc21 (stereo not drawn) | 80% (inactive)
Cn1c(=O)c(=O)n(C)c2cc(N3CCCC3)c(NC(=O)c3ccccc3Cl)cc21 | 90% (inactive)
CC(NC(=O)c1ccc(F)cc1)c1nc2ccccc2[nH]1 (stereo not drawn) | 83% (inactive)
CC1CCN(S(=O)(=O)c2ccccc2)CC1 | 104% (inactive)
